PubChem BioAssay AID1530 (NMMLSC, 2009)
Screen size: about 290,000 compounds; about 1,000 (0.34%) were called active. No stated cut-off is given here; in the data, active means percent response above about 24% (passing the limit was not always enough); inactive means the rest. Only a selection was taken, and actives are over-represented in it overall.

These compounds were tested on MEKK2 (MAP3K2) mutant PB1 domain binding to MEK5, human (assay: MEK5 binding signal on mutant MEKK2 PB1, primary screen, biochemical, multiplex bead flow cytometry, Alexa488-MEK5 (AID 1530)). Conditions: at 10 µM, stronger effect = higher value.

Percent response, active:
CCN1CCN(c2ccc(S(=O)(=O)N3CCCCC3)cc2NC(=O)Cc2c(Cl)cccc2Cl)CC1 24%
Cc1cccn2c(=O)c(/C=C3\SC(=S)N(CC(C)C)C3=O)c(NCCCOC(C)C)nc12 97%
OC(CNCC1CCCO1)Cn1c2ccc(Br)cc2c2cc(Br)ccc21 (stereo not given) 40%
Cc1ccc2c(C)c(C(=O)N3CCN(c4ccncc4)CC3)oc2c1C 30%
O=C(Nc1cccnc1)c1cc(Cl)ccc1Cl 28%
C#CCOCCOCCOCCNc1nc(N2CCN(C(=O)C([C@@H](C)CC)n3cc(C(N)COC(=O)C(F)(F)F)nn3)CC2)nc(N2CCN(C(=O)[C@H](CCCCN)n3cc(C(N)CC(C)C)nn3)CC2)n1 (stereo not given in full) 53%
OCCNc1nc(Nc2ccc(Cl)c(Cl)c2)nc2ccccc12 31%
CCCN(CCC)c1nc2c(C)cccn2c(=O)c1/C=C1/SC(=S)N(Cc2ccco2)C1=O 147%
O=C(NCCCN1CCCCCC1)C1CC(=O)N(C2CCCC2)C1 (stereo not given) 31%

Percent response, inactive:
CCOC(=O)C1(CCOc2ccccc2)CCN(Cc2cc(OC)c(O)cc2Cl)CC1 9%
CCCNC(=O)c1ccc(Cl)c(Cl)c1 -1%
Cc1cc2oc(=O)cc(CN3CCN(S(=O)(=O)c4cccs4)CC3)c2cc1C(C)C 0%
C#CCOCCOCCOCCNc1nc(N2CCN(C(=O)C([C@@H](C)CC)n3cc(C(N)COC(=O)C(F)(F)F)nn3)CC2)nc(N2CCN(C(=O)[C@H](Cc3ccc(O)cc3)n3cc(C(N)[C@H](C)CC)nn3)CC2)n1 (stereo not given in full) 9%
CC(NS(=O)(=O)c1ccc(Br)cc1)C(=O)NCC1CCCO1 (stereo not given) 4%
CCOc1ccccc1NC(=O)Cn1ncc2ccc([N+](=O)[O-])cc21 3%
COc1ccc(Cn2c(=S)[nH]c3cc(C(=O)N4CCCCC4)ccc3c2=O)cc1 -5%
Nc1nonc1-n1nnc(C(=O)N/N=C/c2cc(Br)ccc2O)c1CSC1=NCCS1 8%
c1ccc2c(CSCc3nc4ccccc4[nH]3)cccc2c1 1%
COc1ccc(C2NC(=O)C(=O)/C2=C(\O)c2ccc(Cl)cc2)cc1OC (stereo not given) 5%
O=C(CSc1ccc(-c2ccc(Br)cc2)nn1)NCC1CCCO1 (stereo not given) 6%
CCC(C)[C@H]1COCCS(=O)(=O)N1Cc1ccc(C)cc1 (stereo not given in full) -5%
COc1ccc(CCN2C(=O)C(C)=C(C)C2=O)cc1OC 1%
CNC(C)C#Cc1ccc2sc3cc(OC)c(OC)cc3c(=O)c2c1 (stereo not given) 13%
O=C1N[C@H](Cc2ccccc2)C(=O)N[C@H]1Cc1cn(S(=O)(=O)c2ccccc2)c2ccccc12 2%
C/C(=N\NC(=O)c1ccc(NS(=O)(=O)c2cccs2)cc1)c1ccc2ccccc2c1 -4%
O=C(Cn1ncc2c3ccccc3n(Cc3ccccc3)c2c1=O)NCCCN1CCOCC1 4%
O=C(Nc1cccnc1)c1ccc(Cl)cc1[N+](=O)[O-] 2%
O=S(=O)(Oc1ccccc1C(=S)N1CCOCC1)c1ccc(Cl)cc1 7%
O=c1[nH]c(N2CCOCC2)nc2ccccc12 5%
COc1cc(C2/C(=C(\O)c3ccc4c(c3)CC(C)O4)C(=O)C(=O)N2c2nnc(C)s2)cc(OC)c1OC (stereo not given) 1%
CC1(C)C=Cc2c(ccc3c2OC[C@@H](c2ccc(O)cc2O)C3)O1 2%
CCN1CCN(CCNC(=O)c2ccc3c(c2)NC(=O)/C(=C\c2ccc(OC)c(OC)c2)S3)CC1 17%
COc1ccccc1CCNC(=O)CSc1nnc2ccc(-c3cccnc3)nn12 6%
Nc1nc(Nc2ccccc2)nc(NCCO)c1[N+](=O)[O-] -1%
CCOc1ccc(C(=O)Nc2c3c(nn2-c2ccccc2)CS(=O)(=O)C3)cc1 6%
Cc1ccc(NC(=O)COC(=O)C2C3CC4OC(=O)C2C4C3)cc1Cl (stereo not given) 5%
CCc1ccc2nc(N(CCCN(C)C)C(=O)c3ccc4c(c3)OCCO4)sc2c1 3%
O=C(Nc1cccnc1)c1cc([N+](=O)[O-])ccc1Cl 6%
COc1ccc(CC(=O)Nc2cc(S(=O)(=O)N3CCCCC3)ccc2N2CCN(C)CC2)cc1 -1%
COC(=O)c1ccc(CNC(=O)C2CCC(=O)N(Cc3cccc(F)c3)C2)cc1 (stereo not given) 4%
COC(=O)Cn1c(=NC(=O)CSCC(=O)Nc2cc(C)on2)sc2ccccc21 8%
C#CCOCCOCCOCCNc1nc(N2CCN(C(=O)[C@H](CCC(=O)O)n3cc(C(N)CO)nn3)CC2)nc(N2CCN(C(=O)[C@H](CCCCN)n3cc(C(N)[C@H](C)CC)nn3)CC2)n1 (stereo not given in full) 3%
O=C(NNS(=O)(=O)c1ccc([N+](=O)[O-])cc1)C1CCCCC1 7%
Cc1ccc(NC(=S)N(CCN2CCCCC2)Cc2ccco2)cc1C -3%
Cc1ccc(S(=O)(=O)NCCCn2ccnc2)cc1C(=O)NC(C)C 12%
CC(C)(c1ccccc1)c1ccc(OCCN)cc1 0%
CCCNC(=O)COc1coc(CN2CCN(Cc3ccccc3)CC2)cc1=O 10%
CN1CCN(c2nc(Nc3ccc(O)cc3)nc3ccccc23)CC1 2%
C/C(=N\NC(=O)COc1ccc(C)cc1[N+](=O)[O-])c1ccc2c(c1)OCCO2 1%
Cc1cc(NC(=O)c2cnn3cccnc23)n(-c2ccccc2)n1 5%
